Results on 6 compounds are retold here after PubChem BioAssay.

The source made the active and inactive calls.

In one test the target is Albumin (Bos taurus) (UniProt P02769). In words: bovine serum albumin binders on microarray, profiling panel, artefact control for SMM control protein annotation, biochemical, small-molecule microarray, Alexa647 label, 635/667 nm fluorescence (AID 1118).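 Further: score merges 667 nm emission intensity and signal-to-noise per printed compound spot.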 Conditions: BSA-A647 binding, fluorescence 635 nm, higher = more signal.
Chain of Albumin (Bos taurus) (P02769 whole entry, looked up): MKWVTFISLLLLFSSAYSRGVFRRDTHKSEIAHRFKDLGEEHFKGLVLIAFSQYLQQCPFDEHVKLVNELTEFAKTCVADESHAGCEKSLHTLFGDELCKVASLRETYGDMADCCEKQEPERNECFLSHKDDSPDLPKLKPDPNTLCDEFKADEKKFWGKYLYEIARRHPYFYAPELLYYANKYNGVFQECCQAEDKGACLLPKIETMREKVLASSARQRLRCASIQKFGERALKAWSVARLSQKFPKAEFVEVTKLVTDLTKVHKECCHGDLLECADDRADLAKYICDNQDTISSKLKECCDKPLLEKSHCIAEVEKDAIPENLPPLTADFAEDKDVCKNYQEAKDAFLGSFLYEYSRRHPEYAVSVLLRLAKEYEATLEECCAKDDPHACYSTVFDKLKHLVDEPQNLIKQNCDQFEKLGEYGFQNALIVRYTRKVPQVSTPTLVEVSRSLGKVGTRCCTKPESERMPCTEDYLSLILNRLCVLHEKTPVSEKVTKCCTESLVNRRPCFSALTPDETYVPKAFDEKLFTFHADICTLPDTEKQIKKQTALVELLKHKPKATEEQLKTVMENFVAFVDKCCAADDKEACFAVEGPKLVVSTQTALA
The nature of test [1]: small-molecule microarray binders of probe aXIP, primary screen, biochemical, NeuroSMM set, 635/667 nm fluorescence (AID 1119).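 Further: probe is the protein aXip251-270 applied at 1 µg/mL to compound-printed slides; binding of probe to printed compounds measured as 667 nm fluorescence plus signal to noise.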 The following applies: higher = more signal, called active from +8 up or from −8 down.
The nature of test [2]: small-molecule binders of probe aNOTCH3, primary screen, biochemical, small-molecule microarray, 635/667 nm fluorescence (AID 1120).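 Further: probe is a biotin-tagged antibody raised against NOTCH3 rather than NOTCH3 protein; score merges spot fluorescence near 667 nm with spot signal to noise.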 Conditions: higher = more signal.
Test [3] is described as follows: small-molecule binders of probe aNOTCH2, primary screen, biochemical, small-molecule microarray, 635/667 nm fluorescence (AID 1121).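 Further: score merges feature fluorescence read at 667 nm with its signal to noise.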 Conditions: higher = more signal.
The target in test [4] is Carbonic anhydrase 2 (Homo sapiens) (UniProt P00918). Description: CAII small-molecule binders, profiling panel, biochemical, small-molecule microarray, Alexa647-labelled CAII (AID 1122). The following applies: CAII-A647 binding fluorescence, higher = more signal.
The nature of test [5]: COS7 lysate on small-molecule microarray, probe aHis, 635 nm (AID 1123).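 Further: z-score combines 667nm fluorescence intensity with signal-to-noise per printed compound spot.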 Conditions: COS7 cell lysate, fluorescence, higher = more signal.
The nature of test [6]: compound binding in COS7 lysate, probe aLAP1, primary screen, cell lysate, small-molecule microarray (AID 1124).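 Further: lysate comes from COS7 cells expressing LAP1 and is applied at 0.3 µg/mL; score merges spot fluorescence near 667 nm with signal-to-noise over triplicate slides.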 Conditions: probe aLAP1, fluorescence, higher = more signal.
A further test has as its system Sam68 (KHDRBS1). Description: Sam68 small-molecule binders, primary screen, biochemical, small-molecule microarray, 635 nm fluorescence (AID 1125).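 Further: score merges 667 nm channel intensity with signal to noise over triplicate slides.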 The following applies: small-molecule microarray binding, higher = more signal.
The test system of test [7] is Chordin-like protein 2 (CHRDL2). In words: CHRDL2 small-molecule binders, primary screen, biochemical, small-molecule microarray, 635 nm fluorescence (AID 1126).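 Further: printed compound slides probed with Chrdl2 protein at 4 µg/mL for 1 h at 4 C; score merges 667 nm emission intensity with signal to noise over three replicate slides.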 The following applies: small-molecule microarray binding, fluorescence 635 nm; higher = more signal.
For test [8], the target named is Concanavalin-A (Canavalia ensiformis) (UniProt P02866). In words: ConA small-molecule binders, primary screen, artefact control for SMM control protein annotation, biochemical, small-molecule microarray, Alexa647 label, 635 nm (AID 1127).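 Further: z combines 667 nm emission intensity with signal-to-noise across three replicate slides.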 Conditions: ConA-A647 binding fluorescence, higher = more signal.
Chain of Concanavalin-A (Canavalia ensiformis) (P02866 whole entry, looked up): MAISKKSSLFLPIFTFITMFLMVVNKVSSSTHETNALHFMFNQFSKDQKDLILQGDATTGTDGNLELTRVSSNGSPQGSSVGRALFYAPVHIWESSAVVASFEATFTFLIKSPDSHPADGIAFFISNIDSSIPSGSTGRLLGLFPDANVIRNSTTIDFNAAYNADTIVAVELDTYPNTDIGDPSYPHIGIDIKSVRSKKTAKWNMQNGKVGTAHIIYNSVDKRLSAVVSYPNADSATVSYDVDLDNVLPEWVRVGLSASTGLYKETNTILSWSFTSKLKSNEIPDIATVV
Test [9] is described as follows: anti-His antibody binders, primary screen, artefact control for SMM control protein annotation, biochemical, small-molecule microarray, 635 nm fluorescence (AID 1128).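 Further: score merges feature fluorescence with signal-to-noise for each printed compound spot.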 Conditions: anti-His Alexa647 antibody binding, higher = more signal.
Test [10] relates to Human papillomavirus type 1a E7 protein (residues 1-88). Description: HPV1a E7 small-molecule binders, primary screen, biochemical, small-molecule microarray, residues 1-88, 635 nm (AID 1129). The following applies: small-molecule microarray binding, fluorescence 635 nm; higher = more signal.
Test [11] concerns the target Focal adhesion kinase 1 (Homo sapiens) (UniProt Q05397). Description: small-molecule microarray binders of FAK, primary screen, biochemical, 635/667 nm fluorescence, BSA, DTT (AID 1130).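 Further: composite of spot emission at 667 nm and signal to noise over triplicate slides.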 Conditions: PTK2 binding, 635 nm fluorescence, higher = more signal.
The subject of test [12] is Fibrinogen (Alexa647-labelled). Description: fibrinogen binders on compound microarrays, profiling panel, artefact control for SMM control-protein annotation, biochemical, small-molecule microarray, 635/667 nm fluorescence (AID 1131).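 Further: z-score merges 667 nm fluorescence with per-spot signal-to-noise over triplicate slides.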 The following applies: fibrinogen-A647 binding fluorescence, higher = more signal.
The target in test [13] is Follistatin (Homo sapiens) (UniProt P19883). In words: follistatin binders on small-molecule microarrays, primary screen, biochemical, small-molecule microarray, 635/667 nm fluorescence (AID 1132). The following applies: FST binding, 635 nm fluorescence, higher = more signal.
Chain of Follistatin (Homo sapiens) (P19883 whole entry, looked up): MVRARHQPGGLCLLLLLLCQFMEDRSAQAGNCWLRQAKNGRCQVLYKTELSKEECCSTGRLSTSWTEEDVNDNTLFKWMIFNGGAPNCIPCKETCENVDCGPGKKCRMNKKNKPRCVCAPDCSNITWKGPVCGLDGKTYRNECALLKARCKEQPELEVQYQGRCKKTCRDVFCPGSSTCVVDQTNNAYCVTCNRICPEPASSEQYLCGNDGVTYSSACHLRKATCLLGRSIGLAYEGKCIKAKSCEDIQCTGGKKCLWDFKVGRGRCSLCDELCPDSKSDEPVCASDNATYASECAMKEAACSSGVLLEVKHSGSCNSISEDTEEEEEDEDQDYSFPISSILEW
Test [14] has as its target Fibroblast growth factor 2 (Homo sapiens) (UniProt P09038). Description: FGF2 binders on small-molecule microarrays, primary screen, biochemical, small-molecule microarray, 635/667 nm fluorescence (AID 1133). The following applies: small-molecule microarray binding, FGF2, fluorescence 635/667; higher = more signal.
Test [15] in a line: mitochondrial membrane potential change in A549 cells, profiling panel, cell-based, JC-1 fluorescence, basal, 24 h, 100 nL (AID 1138).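 Further: A549 lung adenocarcinoma cells under basal conditions with no added stimulus; test concentration not given here.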 Conditions: higher = more signal.
In a further test the test system is Lefty1. Description: Lefty1 binders on small-molecule microarrays, primary screen, biochemical, small-molecule microarray, 635/667 nm fluorescence (AID 1139). The following applies: small-molecule microarray binding, fluorescence 635/667; higher = more signal.
Test [16] concerns wheat germ agglutinin (Triticum aestivum), Alexa647-labelled. Description: wheat germ agglutinin binders on compound microarrays, profiling panel, artefact control for SMM control-protein annotation, biochemical, small-molecule microarray, 635/667 nm fluorescence (AID 1140).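 Further: score merges 667 nm feature emission with signal to noise over triplicate slides.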 The following applies: WGA-A647 binding, 635 nm fluorescence, higher = more signal.
In test [17] the target is Luciferin 4-monooxygenase (Photinus pyralis) (UniProt P08659). Description: firefly luciferase enzyme inhibitors, primary screen, biochemical, luminescence, purified enzyme, 2006 set (AID 1141).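 Further: cell-free assay with purified firefly luciferase at 100 ng per well in PBS; test concentration not given here.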 Conditions: SteadyGlo luminescence, 30 min, higher = more signal, called active from +8 up or from −8 down.
Chain of Luciferin 4-monooxygenase (Photinus pyralis) (P08659 whole entry, looked up): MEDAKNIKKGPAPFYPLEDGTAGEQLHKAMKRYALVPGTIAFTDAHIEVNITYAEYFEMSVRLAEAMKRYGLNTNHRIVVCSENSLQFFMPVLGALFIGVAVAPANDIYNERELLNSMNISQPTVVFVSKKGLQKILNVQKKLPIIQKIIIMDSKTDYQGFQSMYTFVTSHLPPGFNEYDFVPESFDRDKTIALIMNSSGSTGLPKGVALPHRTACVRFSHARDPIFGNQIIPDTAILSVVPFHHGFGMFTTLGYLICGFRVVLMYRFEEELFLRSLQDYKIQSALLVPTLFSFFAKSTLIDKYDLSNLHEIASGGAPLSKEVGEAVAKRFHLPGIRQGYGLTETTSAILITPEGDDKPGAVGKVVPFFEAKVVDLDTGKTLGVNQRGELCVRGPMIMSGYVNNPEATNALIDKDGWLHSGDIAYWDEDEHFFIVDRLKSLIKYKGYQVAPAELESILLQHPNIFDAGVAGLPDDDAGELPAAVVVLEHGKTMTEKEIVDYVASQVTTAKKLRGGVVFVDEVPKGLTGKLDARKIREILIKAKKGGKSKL

Chain of Focal adhesion kinase 1 (Homo sapiens) (Q05397 whole entry, looked up): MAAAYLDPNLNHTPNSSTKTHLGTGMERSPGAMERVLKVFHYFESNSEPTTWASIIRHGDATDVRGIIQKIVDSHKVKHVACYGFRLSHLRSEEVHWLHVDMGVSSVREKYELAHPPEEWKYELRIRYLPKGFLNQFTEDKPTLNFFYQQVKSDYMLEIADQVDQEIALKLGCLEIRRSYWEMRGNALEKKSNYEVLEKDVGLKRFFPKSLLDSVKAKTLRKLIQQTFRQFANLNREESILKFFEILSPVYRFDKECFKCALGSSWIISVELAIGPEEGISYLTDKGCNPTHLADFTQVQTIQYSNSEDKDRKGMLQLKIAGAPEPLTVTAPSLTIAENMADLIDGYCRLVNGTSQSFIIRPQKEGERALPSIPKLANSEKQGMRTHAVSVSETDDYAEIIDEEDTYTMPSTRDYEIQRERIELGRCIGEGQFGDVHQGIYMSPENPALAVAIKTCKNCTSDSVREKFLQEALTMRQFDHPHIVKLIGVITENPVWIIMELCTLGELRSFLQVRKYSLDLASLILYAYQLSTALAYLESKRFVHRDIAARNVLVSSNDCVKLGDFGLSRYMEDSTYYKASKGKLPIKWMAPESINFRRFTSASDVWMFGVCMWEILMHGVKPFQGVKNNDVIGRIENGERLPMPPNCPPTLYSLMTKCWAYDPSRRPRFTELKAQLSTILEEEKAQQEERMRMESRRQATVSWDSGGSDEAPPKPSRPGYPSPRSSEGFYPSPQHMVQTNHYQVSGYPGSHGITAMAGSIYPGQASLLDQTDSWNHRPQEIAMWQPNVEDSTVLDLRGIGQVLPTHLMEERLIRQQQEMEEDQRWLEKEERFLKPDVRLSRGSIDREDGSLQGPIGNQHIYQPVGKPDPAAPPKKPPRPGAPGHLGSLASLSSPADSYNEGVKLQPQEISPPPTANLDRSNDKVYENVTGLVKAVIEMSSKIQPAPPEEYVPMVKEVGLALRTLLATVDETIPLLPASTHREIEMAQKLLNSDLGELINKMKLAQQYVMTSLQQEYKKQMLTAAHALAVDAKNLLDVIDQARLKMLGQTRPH
Chain of Fibroblast growth factor 2 (Homo sapiens) (P09038 whole entry, looked up): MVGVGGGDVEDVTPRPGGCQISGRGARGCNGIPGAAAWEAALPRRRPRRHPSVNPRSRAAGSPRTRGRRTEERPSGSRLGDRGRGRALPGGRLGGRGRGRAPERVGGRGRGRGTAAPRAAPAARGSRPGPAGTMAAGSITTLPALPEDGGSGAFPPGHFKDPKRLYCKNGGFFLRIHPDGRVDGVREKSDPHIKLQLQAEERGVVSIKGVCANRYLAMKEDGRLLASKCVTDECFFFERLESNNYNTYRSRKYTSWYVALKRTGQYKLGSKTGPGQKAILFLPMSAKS

Consider `CC(C)=CCCC(C)=CCON=C1C[C@@H](O)[C@@H](O)[C@@H]2[C@@H]3C(=O)N(c4cccc(Oc5ccccc5)c4)C(=O)[C@@H]3CC[C@H]12`, for which the composite z-score was 0.631 with Albumin (Bos taurus); -0.0288 in test [2]; -0.155 in test [3]; 0.376 in test [4]; 1.23 in test [5]; 0.163 in test [6]. In addition, the composite z-score in the test with Sam68 (KHDRBS1) was 1.02; in test [7] it was 0.492; in [8], 0.609; in [9], 0.364; in test [10], 1.03; in [11], 0.132. Further, the composite z-score in [12] turned out to be 0.693; in test [13], 0.559; in [14] it was 0.252; in the test with Lefty1, 0.719; in test [16], 0.197. In addition, in test [1], the composite Z-score is 1.38 (inactive). The z-score in [15] was -0.137; in [17], 0.664 (inactive).
With `CCOC(=O)[C@H](Cc1ccccc1)NC(=O)CCC1CC(OC(=O)NCc2cccc3ccccc23)CC2(CCCC(COC(=O)NCC3CCCCC3)O2)O1` (stereo not given in full), the composite z-score with Albumin (Bos taurus) was -0.112; in test [2], 0.0713; in test [3], -0.123; in [4], 0.0394; in test [5], 0.745; in test [6], 0.395. The composite z-score in the test with Sam68 (KHDRBS1) was determined as 1.18; in [7] it was 0.54; in [8] it was 0.702; in [9], 1.05; in test [10], 1.06; in test [11], 0.289. The composite z-score in test [12] is 0.923; in [13], 0.421; in test [14], 0.754; in the test with Lefty1, 0.826; in [16] it was -0.264. For the same compound, in [1], the composite Z-score was 0.878 (inactive). Besides, the z-score in [15] is 0.624; in test [17], 0.632 (inactive).
As to `O=C(NN=C1C[C@@H](O)[C@@H](O)[C@@H]2[C@@H]3C(=O)N(c4ccc(F)cc4F)C(=O)[C@@H]3CC[C@H]12)OCc1ccccc1`, the composite z-score in the test with Albumin (Bos taurus) is 0.87; in [2], 0.11; in test [3], -0.0958; in test [4] it was 0.477; in test [5], 0.98; in [6], -0.27. Moreover, the composite z-score in the test with Sam68 (KHDRBS1) was found to be 0.959; in [7] it was 0.161; in test [8] it was 0.411; in test [9] it was 0.746; in [10], 0.76; in test [11] it was 0.0097. Further, the composite z-score in test [12] is 0.501; in test [13], 0.28; in test [14], 0.0684; in the test on Lefty1, 0.331; in [16] it was 0.114. The composite Z-score in [1] is -0.525 (inactive). Besides, the z-score in test [15] was -0.63; in [17], 0.934 (inactive).
Consider `O=C1C[C@@H](O)[C@@H](O)[C@@H]2[C@@H]3C(=O)N(c4ccc(F)cc4F)C(=O)[C@@H]3CC[C@H]12`, for which the composite z-score with Albumin (Bos taurus) is 0.422; in test [2], 0.0257; in test [3], -0.102; in test [4], 0.104; in test [5], 0.517; in [6], 0.0172. The composite z-score in the test with Sam68 (KHDRBS1) was determined as 0.495; in test [7] it was 0.571; in test [8] it was 0.44; in [9], 0.387; in test [10], 0.503; in test [11], 0.0336. The composite z-score in test [12] came to 0.428; in [13], 0.549; in [14], 0.401; in the test with Lefty1 it was 0.645; in test [16] it was 0.304. For the same compound, the composite Z-score in test [1] was -0.0025 (inactive). Also, the values for the z-score in [15] and in [17] were -0.834 and -0.211 (inactive), respectively.
For the compound `O=C1[C@H]2[C@H]3[C@H](O)[C@H](O)CC(=NOC[C@@H](O)COCc4ccco4)[C@@H]3CC[C@H]2C(=O)N1c1cccc(Oc2ccccc2)c1`, the composite z-score with Albumin (Bos taurus) is -0.407; in test [2] it was -0.147; in [3], -0.22; in test [4], -0.0803; in test [5], -0.704; in test [6] it was -0.0713. The composite z-score is -1.43 in the test on Sam68 (KHDRBS1); 0.381 in test [7]; 0.391 in test [8]; -1.01 in [9]; -0.964 in [10]; -0.535 in test [11]. The composite z-score in test [12] was -0.535; in test [13], 0.942; in test [14], 0.285; in the test on Lefty1 it was 0.0743; in [16] it was 0.196. In addition, in test [1], the composite Z-score was -0.352 (inactive). Besides, the z-score is -0.268 in [15] and 0.921 (inactive) in test [17].
`C[C@H]1C=CCC(=O)OC[C@H](C)C(=O)N2CCC[C@H]2C(=O)OC1`: the composite z-score was -0.68 with Albumin (Bos taurus); -0.161 in [2]; -0.115 in [3]; -0.656 in [4]; -0.802 in test [5]; 0.374 in [6]. The composite z-score in the test on Sam68 (KHDRBS1) is -0.374; in test [7] it was 1.62; in test [8] it was -0.35; in test [9], -0.637; in [10], -1.44; in [11], -0.943. Also, the composite z-score in test [12] was -1.09; in test [13] it was 1.43; in [14] it was 2.01; in the test on Lefty1 it was 1.61; in [16], -1.18. For the same compound, the composite Z-score in test [1] is 0.472 (inactive). Moreover, the z-score in test [15] was -0.823; in [17] it was 1.32 (inactive).
